According to the supplement of paper PMC6518042:

tested on: Pectobacterium parmentieri SCC3193; assay: DuctApe activity index (growth/respiration on compound as sole nutrient source, blank-subtracted) (activity index (0-3)); higher = stronger utilization of the compound, active = 3 or more; conditions: nutrient role (plate category): carbon
Method: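 Biolog Phenotype Microarray plates PM1, PM2A (carbon), PM3 (nitrogen) and PM4 (phosphorus/sulfur) inoculated with P. parmentieri SCC3193 in M9-C minimal salts medium with Biolog dye A, and read in the OmniLog for 46 h. Each well was tested in triplicate and the experiment was run twice. DuctApe computed a blank-subtracted activity index (AV, 0-3) from the mean curves; growth is positive at AV >= 3 and negative at AV <= 2.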

DuctApe activity index, active:
CO[C@H]1O[C@H](CO)[C@H](O)[C@H](O)[C@H]1O [a-Methyl-D-Galactoside] 3
O=C(O)C[C@H](O)C(=O)O [L-Malic acid] 3
O=C1O[C@H]([C@@H](O)CO)[C@@H](O)[C@@H]1O [L-Galactonic acid-g-Lactone] 3
OC[C@H]1O[C@@H](Oc2ccc(O)cc2)[C@H](O)[C@@H](O)[C@@H]1O [Arbutin] 3
O=C(O)CC(O)C(=O)O (racemic) [DL-Malic acid] 3
O=C(O)[C@H]1O[C@@H](O)[C@H](O)[C@@H](O)[C@H]1O [Pectin] 3
O=C(O)CCC(=O)O [Succinic acid] 3
O=C(O)C(O)C(O)C(=O)O (centres undefined) [m-Tartaric acid] 3
OC[C@H]1O[C@@](CO)(O[C@H]2O[C@H](CO)[C@@H](O)[C@H](O)[C@H]2O)[C@@H](O)[C@@H]1O [Sucrose] 3

DuctApe activity index, inactive:
O=C(O)CC(CC(=O)O)C(=O)O [Tricarballylic acid] 0
O=C(O)C[C@@H](O)C(=O)O [D-Malic acid] 0
C=C(CC(=O)O)C(=O)O [Itaconic acid] 0
C[C@H](O)[C@@H](N)C(=O)O [D-Threonine] 0
OC[C@@H](O)[C@H](O)[C@@H](O)CO [Xylitol] 0
OC[C@@H](O)[C@@H](O[C@@H]1O[C@H](CO)[C@H](O)[C@H](O)[C@H]1O)[C@H](O)[C@@H](O)CO [D-Lactitol] 0
CC(O)CO (centres undefined) [1,2-Propanediol] 0
O=C[C@@H](O)[C@H](O[C@@H]1O[C@H](CO)[C@H](O)[C@H](O)[C@H]1O)[C@H](O)CO [3-O-b-D-Galactopyranosyl-D-Arabinose] 1
OC[C@H]1OC(O[C@H]2[C@H](O)[C@@H](O)C(O[C@H]3[C@H](O)[C@@H](O)[C@@H](O)O[C@@H]3CO)O[C@@H]2CO)[C@H](O)[C@@H](O)[C@@H]1O (some centres undefined) [Dextrin] 0
O=C(O)Cc1ccc(O)cc1 [p-Hydroxyphenyl Acetic acid] 0
